About 83,000 compounds went through this panel and 20% of them were active in at least one assay; those are over-represented in the sample as a whole.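 The test compound was applied at a single concentration to cells in 96-well plates for 48 hours, and percent growth was recorded.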 Unmarked numbers belong to inactive results. The source made the active and inactive calls. Rule for the calls: active = growth percent below 10; inactive = the rest.

The assay deals with HL-60(TB) leukemia. The assay can be described thus: NCI-60 one-dose screen, 48 h (100 = growth as untreated, 0 = no growth, -100 = all killed). As to conditions: 10 µM unless noted.
Regarding `Nc1nc(-c2ccnc(Cl)c2)nn1-c1nc2ccccc2s1`, the growth is 107%.

Turning to `COc1ccc(/C=C/C(=O)CCC(=O)O)cc1OC`, the growth is 96.7%.

Turning to `Cc1cc(N/N=C/c2nc(-c3ccc(Br)cc3)oc2C)c2cc(Br)ccc2n1`, the growth was 18.9%.

Consider `C=C[C@@H]1C[C@H](O)Cc2c(C)cc(C)cc2N1`, for which the growth is -16.4% (active).

Regarding `O=C(Nc1ccc(-n2ccc3c(NC(=O)c4ccccc4)ncnc32)cc1)c1ccc(Cl)c(C(F)(F)F)c1`, the growth is 34.6%.

With `COc1cc([C@H](C)c2ccc3ccccc3c2)cc(OC)c1OC`, the growth is -5.85% (active).

Regarding `COc1ccccc1/C=N/NC1=NC2C(N1)N(C)C(=O)N2C` (stereo not given), the growth is 107%.

`CC1(C)CC(=O)c2c(ccc(C(=O)C[C@H](N)CO)c2N)O1`: the growth is 44.8%.

With `CCCc1cccc(CCC)c1NC(=O)Nc1cc(Cl)cc(Cl)c1`, the growth was 101%.

Turning to `CC1(C)N=C(N)N=C(N)N1c1ccc(S(=O)(=O)Nc2nccs2)cc1`, the growth was 101%.

Consider `c1ccc(-c2nnc(-c3c[nH]c4ncccc34)s2)cc1`, for which the growth was 98.4%.

As for `O=C1/C(=C/c2ccc(O)cc2)COc2ccc(O)c(O)c21`, the growth was -19.3% (active).

Turning to `O=C(Nc1ccc(-n2cc(-c3ccncc3)c(-c3ccc(O)c(Cl)c3)n2)cc1)Nc1cc(C(F)(F)F)cc(C(F)(F)F)c1`, the growth was 43.6%.

Regarding `CN(C)c1ccc(/C=C/C(=O)c2ccccc2)cc1`, the growth is 66.7%.

On to `CC/C=C\CCC/C=C1/C(=O)C=C[C@@H]1C/C=C\CCCC(=O)OC`, for which the growth was -9.11% (active).

`CCN1C(=O)N(CC)C2C1NN=c1s/c(=C3\C(=O)N(CCC(C)C)c4ccccc43)c(=O)n12` (stereo not given): the growth was -38.2% (active).

For `CC[C@]1(O)C[C@H]2CN(CCc3c([nH]c4ccccc34)[C@@](C(=O)OC)(c3cc4c(cc3OC)N(C=O)[C@H]3[C@@](O)(C(=O)OC)[C@H](OC(C)=O)[C@]5(CC)C=CCN6CC[C@]43[C@@H]65)C2)C1`, the growth was -25.1% (active).

For the molecule `COc1cnc2c(c1)C(=O)c1c-2n(CCCNC(C)C)c(=O)c2cc(F)ccc12`, the growth is -38.7% (active).

On to `NC(Cc1ccc(O)c([N+](=O)[O-])c1)C(=O)O` (stereo not given), for which the growth is 114%.

On to `CCN(CC)c1ccc(/C=N/NC(=O)CSc2nc3ccccc3c(=O)n2CCc2ccc(S(N)(=O)=O)cc2)c(O)c1`, for which the growth is -18.7% (active).

On to `O=[N+]([O-])c1cccc(-c2ncc(-c3ccc(Cl)cc3Cl)[nH]2)c1`, for which the growth is 70.1%.

With `c1cncc(-c2nc3ccccc3[nH]2)c1`, the growth was 94.8%.

Regarding `CC(=O)c1cc2c(N)c(C(=O)Nc3ccccn3)sc2nc1C`, the growth is 83.3%.

On to `O=C(Oc1ccc(CO[N+](=O)[O-])cc1)c1ccccc1`, for which the growth was -45.9% (active).

As for `Oc1c(Br)c(Br)c(O)c(Br)c1Br`, the growth was 94.3%.

Consider `Cc1c(C(=O)Nc2nc(-c3ccccc3)cs2)nnn1-c1ccccc1Br`, for which the growth was 36.9% [50 µM].

As for `COc1ccc(-c2ccc3ncc4c(c3c2)n(-c2ccc(N3CCNCC3)c(C(F)(F)F)c2)c(=O)n4C)cn1`, the growth is -65.4% (active).

Regarding `O=C(C[n+]1cccc2ccccc21)c1ccc(O)c(O)c1`, the growth was -20% (active).

In the case of `CC(=O)OCC1OC(OC2=C(CC=C(Cl)Cl)C(=O)c3ccccc3C2=O)C(OC(C)=O)C(OC(C)=O)C1OC(C)=O` (stereo not given), the growth is 0.376% (active).

With `CCOC(=O)/C(C)=C\c1ccc(OC)c(OC)c1`, the growth was 88.4%.

In the case of `CCOC(=O)N1CCC(N=C2CSc3nnc(-c4cc(C(F)(F)F)cc(C(F)(F)F)c4)n3N2)CC1`, the growth is -40.7% (active).

Regarding `CCN(CC)CCN1c2nc3ccccc3cc2Sc2cc3ccccc3nc21`, the growth was -21.1% (active).

Consider `CCCCCCCCNC(C)C(O)c1ccc(SC(C)C)cc1` (stereo not given), for which the growth was -70.1% (active).

Regarding `CCCCCCCCCCCCCCCCCCOc1ccccc1CC(=O)OCC[N+](CC)(CC)CC`, the growth is -20.7% (active).

Turning to `S=c1[nH]nc2ccccn12`, the growth was 59.3%.

On to `CCCN(CCC)CC(O)COc1ccccc1C(=O)Nc1ccccc1` (stereo not given), for which the growth is 17.3%.

As for `Cn1c(C#N)ccc1-c1ccc(F)c(NC(=O)c2ccc(F)cc2)c1`, the growth was 60%.

Consider `C[C@@H](Oc1ccc(C(=O)NS(=O)(=O)C(C)(C)C)cc1C(F)(F)F)c1ccc(Oc2ccccc2)cn1`, for which the growth was 15.8%.

For the molecule `CN(C)c1ccc(/C=N/NC(=O)c2cccc3ccccc23)c(Cl)c1`, the growth is -2.75% (active).

As to `COc1ccc(/C=C/C(=O)c2ccc(NC(=O)CSc3nnc(-c4cc(OC)c(OC)c(OC)c4)o3)cc2)cc1`, the growth is -53.4% (active).

The values are drawn from PubChem BioAssay (NCI).
